Test results as given in PubChem BioAssay (Tox21).
Records with an inconclusive call do not appear. The source made the active and inactive calls. Calls come from the whole dose curve; as a rule, active = well fitted activation curve with a large enough effect in the repeat runs; inconclusive = weak or mixed curves; inactive = flat fitted curve, though single readings scatter.

test: A CellTox Green Cytotoxicity Assay to monitor cytotoxicity in HEK293 cells - 16 hour (AID 1224888); details: CellTox Green fluorescence; series mostly up to 76.8 µM; activity change: at the top concentration; note: nearly all actives have a fitted effect of over 35% in size
Outline: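 Seeding of HEK293 cells together with cytotoxicity dye preceded a 5 h incubation at 37 C/5% CO2. Test compounds in DMSO were then added and fluorescence monitored across 40 h.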
% is set by controls: 0 for no effect and ±100 for the full control effect; potency is the fitted concentration of half-maximal effect.

Compound	activity change	Potency
CC(C)O	13.9% (inactive)	–
NC(=O)Cc1cccc(C(=O)c2ccccc2)c1N	-16% [at 35.3 µM, active compounds read high] (inactive)	–
Cc1cc(S(=O)(=O)O)c(N)cc1Cl	6.66% (inactive)	–
Cc1ccc(C=O)s1	–	38.9 µM (active)
CCCC1CCC(=O)O1 (centres undefined)	-4.05% (inactive)	–
O=Cc1ccc(F)c(Br)c1	8.09% (inactive)	–
O=c1oc2c(O)c(O)cc3c(=O)oc4c(O)c(O)cc1c4c23	13% [at 15.8 µM, active compounds read high] (inactive)	–
C[C@@H](N)C(=O)O	-3.31% [at 35.3 µM, active compounds read high] (inactive)	–
O=C1CCCCC1C1CCCCC1 (centres undefined)	2.15% (inactive)	–
CCCCCCCCCCCCOCCOS(=O)(=O)O	–	21.9 µM (active)
O=C(O)c1cccc(Cl)c1Cl	-4.61% (inactive)	–
CCCS(=O)c1ccc2nc(NC(=O)OC)[nH]c2c1 (centres undefined)	-5.3% [at 35.3 µM, active compounds read high] (inactive)	–
Oc1ccccc1F	6.8% (inactive)	–
CNCCC(Oc1ccccc1OC)c1ccccc1 (centres undefined)	-0.962% [at 35.3 µM, active compounds read high] (inactive)	–
CCN1CC(CCN2CCOCC2)C(c2ccccc2)(c2ccccc2)C1=O (centres undefined)	4.01% [at 35.3 µM, active compounds read high] (inactive)	–
CCC(=O)Nc1ccc(O)cc1	4.73% [at 35.3 µM, active compounds read high] (inactive)	–
COC(=O)c1ccc2cc(C(=O)OC)ccc2c1	2.83% [at 15.8 µM, active compounds read high] (inactive)	–
NC(=O)NS(=O)(=O)c1ccc(Cl)cc1	-5.2% [at 35.3 µM, active compounds read high] (inactive)	–
CC1(O)CSC(C)(O)CS1 (centres undefined)	8.53% (inactive)	–
CCN(O)CC	-1.17% (inactive)	–

Compound	activity change	Potency
OCCN(CCO)CCN(CCO)CCO	-3.83% (inactive)	–
Cc1ccc(C)c(N)c1	6.2% (inactive)	–
Nc1ccc2ccccc2c1S(=O)(=O)O	-0.855% (inactive)	–
CC(=O)Nc1ccc(C)c(Cl)c1	6.86% (inactive)	–
CCCOc1ccc2c(c1)CC[C@@H]1[C@@H]2CC[C@]2(C)C(OC)CC[C@@H]12 (some centres undefined)	2.24% [at 35.3 µM, active compounds read high] (inactive)	–
CCCCCCCCCC/C=C/C#N	1.94% (inactive)	–
OCc1ccccc1O	-12% [at 35.3 µM, active compounds read high] (inactive)	–
OC[C@H]1O[C@@H](O[C@H]2[C@H](O)[C@@H](O)[C@H](O)O[C@@H]2CO)[C@H](O)[C@@H](O)[C@H]1O	-19.1% (inactive)	–
COc1cc(N)c(Cl)cc1C(=O)NC1CCN(Cc2ccccc2)CC1	4.95% [at 35.3 µM, active compounds read high] (inactive)	–
CO[Si](C)(C)OC	-5.5% (inactive)	–
CCN(CC)CC1CCCCN1CC(=O)N1c2ccccc2C(=O)Nc2cccnc21 (centres undefined)	25.8% [at 35.3 µM, active compounds read high] (inactive)	–
COC(=O)c1ccc(OC)cc1	3.92% (inactive)	–
NS(=O)(=O)c1cc(-c2nn[nH]n2)c(NCc2cccs2)cc1Cl	5.63% [at 35.3 µM, active compounds read high] (inactive)	–
CCOc1ccc(NC(N)=O)cc1	1.67% (inactive)	–
CCCCC1CCC(=O)O1 (centres undefined)	2.23% (inactive)	–
CC(CNC1CCCCC1)OC(=O)c1ccccc1 (centres undefined)	-18.1% [at 35.3 µM, active compounds read high] (inactive)	–
CC(C)Nc1nc(N)nc(Cl)n1	6.83% (inactive)	–
C/C(=N\O)[C@@H](C)NCC(C)(C)CN[C@H](C)/C(C)=N/O	-8.57% [at 35.3 µM, active compounds read high] (inactive)	–
CCCCNc1cc(C(=O)O)cc(S(N)(=O)=O)c1Oc1ccccc1	-6.02% [at 35.3 µM, active compounds read high] (inactive)	–
